In test [1] the test system is Plasmodium falciparum Sir2 (PF13_0152, Sir2A). In words: Plasmodium falciparum Sir2A binding compounds – biochemical, small-molecule microarray, 635 nm fluorescence, primary screen (AID 1098).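 Also: score merges spot fluorescence intensity with its signal-to-noise ratio.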 To be noted: fluorescence 635 nm, higher = more signal.
Test [2] can be described thus: probe aDKK1 binding to arrayed compounds – biochemical, biotinylated probe, 635/667 nm fluorescence, primary screen (AID 1099).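 Also: score merges 667nm spot fluorescence with signal to noise across triplicate slides.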 To be noted: small-molecule microarray, higher = more signal.
Test [3] is described as follows: probe aCHRDL2 binding to arrayed compounds – biochemical, biotinylated probe, 635/667 nm fluorescence, primary screen (AID 1100). The settings on record: small-molecule microarray, higher = more signal.
The nature of test [4]: change in splice reporter luminescence, either direction, cell-based, HEK293, spliceosome inhibition project, primary screen (AID 1101).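 Also: HEK293 cells carrying a splicing-competent luciferase reporter gene; test concentration not given here.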 To be noted: HEK293 splicing luciferase reporter, 24 h, higher = more signal, called active from +8 up or from −8 down.
For test [5], the target named is Fibroblast growth factor 10 (Homo sapiens) (UniProt O15520). Description: compounds binding fibroblast growth factor 10 – biochemical, small-molecule microarray, 635 nm fluorescence, primary screen (AID 1102). To be noted: FGF10 binding, fluorescence 635 nm, higher = more signal.
Sequence of Fibroblast growth factor 10 (Homo sapiens) (O15520 whole entry, looked up): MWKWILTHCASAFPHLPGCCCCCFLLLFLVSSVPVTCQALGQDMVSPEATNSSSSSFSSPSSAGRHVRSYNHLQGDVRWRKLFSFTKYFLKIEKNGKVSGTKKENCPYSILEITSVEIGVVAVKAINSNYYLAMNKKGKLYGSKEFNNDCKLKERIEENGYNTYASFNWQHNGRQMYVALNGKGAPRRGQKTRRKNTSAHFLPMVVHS
The subject of test [6] is glycogen synthase kinase-3 (GSK3A per assay name; protocol says GSK3B). In words: compounds binding glycogen synthase kinase-3 – biochemical, small-molecule microarray, 635 nm fluorescence, GSK3A, primary screen (AID 1103). Also: the record names both GSK3A and GSK3B. The settings on record: fluorescence 635 nm, higher = more signal.
The target of test [7] is Epidermal growth factor receptor (Homo sapiens) (UniProt P00533). Description: compounds binding epidermal growth factor receptor – biochemical, small-molecule microarray, 635 nm fluorescence, primary screen (AID 1104).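 Also: score merges 667 nm emission intensity with spot signal to noise over triplicate slides.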 The settings on record: EGFR binding, higher = more signal.
Sequence of Epidermal growth factor receptor (Homo sapiens) (P00533 whole entry, looked up): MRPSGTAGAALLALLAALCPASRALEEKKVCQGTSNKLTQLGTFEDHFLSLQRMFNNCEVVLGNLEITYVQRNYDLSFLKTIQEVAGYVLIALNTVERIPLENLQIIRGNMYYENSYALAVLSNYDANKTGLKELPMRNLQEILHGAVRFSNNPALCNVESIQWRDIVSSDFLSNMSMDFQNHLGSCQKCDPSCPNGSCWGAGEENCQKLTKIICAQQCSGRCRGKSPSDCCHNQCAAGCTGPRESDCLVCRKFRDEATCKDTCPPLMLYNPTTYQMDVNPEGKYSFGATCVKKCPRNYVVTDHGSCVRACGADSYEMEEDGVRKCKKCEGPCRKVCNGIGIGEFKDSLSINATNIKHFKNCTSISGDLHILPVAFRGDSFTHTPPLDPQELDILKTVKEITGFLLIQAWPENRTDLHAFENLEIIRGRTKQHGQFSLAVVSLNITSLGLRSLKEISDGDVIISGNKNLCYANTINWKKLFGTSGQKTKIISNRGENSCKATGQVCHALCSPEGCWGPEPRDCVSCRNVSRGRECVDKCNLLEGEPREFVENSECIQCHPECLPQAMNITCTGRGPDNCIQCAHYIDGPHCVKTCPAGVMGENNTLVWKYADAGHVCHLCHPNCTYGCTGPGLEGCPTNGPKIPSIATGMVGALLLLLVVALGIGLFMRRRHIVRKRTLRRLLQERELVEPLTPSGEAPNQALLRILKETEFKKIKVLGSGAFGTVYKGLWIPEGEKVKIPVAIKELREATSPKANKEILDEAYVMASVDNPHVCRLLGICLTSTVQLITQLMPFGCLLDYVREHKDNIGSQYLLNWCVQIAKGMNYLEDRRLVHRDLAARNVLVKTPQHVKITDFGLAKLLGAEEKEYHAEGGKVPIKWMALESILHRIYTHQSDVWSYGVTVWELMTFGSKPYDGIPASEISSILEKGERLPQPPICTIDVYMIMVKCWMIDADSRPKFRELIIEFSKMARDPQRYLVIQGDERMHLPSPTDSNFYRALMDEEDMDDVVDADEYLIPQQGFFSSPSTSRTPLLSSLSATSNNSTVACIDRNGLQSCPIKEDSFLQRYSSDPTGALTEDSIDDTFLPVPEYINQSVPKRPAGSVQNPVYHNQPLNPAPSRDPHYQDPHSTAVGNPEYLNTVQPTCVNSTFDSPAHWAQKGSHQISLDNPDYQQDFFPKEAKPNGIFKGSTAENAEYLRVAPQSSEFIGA
Test [8] deals with Follistatin-related protein 3 (Homo sapiens) (UniProt O95633). In words: compounds binding follistatin-related protein 3 – biochemical, small-molecule microarray, 635 nm fluorescence, primary screen (AID 1105).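 Also: score merges emission near 667 nm and signal to noise per printed spot across three slides.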 To be noted: FSTL3 binding, higher = more signal.
Sequence of Follistatin-related protein 3 (Homo sapiens) (O95633 whole entry, looked up): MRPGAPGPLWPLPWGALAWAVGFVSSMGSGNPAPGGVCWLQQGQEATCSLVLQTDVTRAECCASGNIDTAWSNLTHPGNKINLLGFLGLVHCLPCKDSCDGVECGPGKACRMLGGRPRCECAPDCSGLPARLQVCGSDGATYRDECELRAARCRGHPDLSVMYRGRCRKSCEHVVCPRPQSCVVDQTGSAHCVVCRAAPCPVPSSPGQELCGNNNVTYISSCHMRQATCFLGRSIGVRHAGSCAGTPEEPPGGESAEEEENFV
Test [9] concerns the target Dickkopf-related protein 1 (Homo sapiens) (UniProt O94907). In words: small molecules binding DKK1 protein – biochemical, small-molecule microarray, 635 nm fluorescence scan, primary screen (AID 1106).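 Also: score merges emission near 667 nm with signal to noise over three replicate slides.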 The settings on record: higher = more signal.
The subject of test [10] is Inhibin beta A chain (activin A). In words: small molecules binding activin A – biochemical, small-molecule microarray, 635 nm fluorescence scan, primary screen (AID 1107).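 Also: mouse activin A protein probed at 4.33 µg/mL on printed slides; score merges bound-protein fluorescence near 667 nm with spot signal-to-noise.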 The settings on record: INHBA, higher = more signal.
The subject of test [11] is Human papillomavirus type 1a protein E7 (residues 44-93). In words: small molecules binding HPV E7 44-93 – biochemical, small-molecule microarray, residues 44-93, 635 nm fluorescence, primary screen (AID 1108).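 Also: E7 fragment applied at 1 µg/mL in TBST for 1 h at 4 C; score combines spot fluorescence with its signal to noise ratio.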 The settings on record: fluorescence 635 nm, higher = more signal.
The nature of test [12]: hepatitis C replication reporter changes, two-sided – Huh7 cells, luciferase reporter, HCV replication inhibitor project, primary screen (AID 1109).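 Also: huh7 hepatoma cells harbouring a luciferase neomycin HCV replicon reporter; luciferase luminescence as measure of HCV replicon replication; test concentration not given here.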 The settings on record: Huh7 HCV replicon luciferase reporter, 48 h; higher = more signal.
In test [13] the target is Left-right determination factor 2 (Homo sapiens) (UniProt O00292). Description: small molecules binding LEFTY2 protein – biochemical, small-molecule microarray, 635 nm fluorescence scan, primary screen (AID 1110). The settings on record: higher = more signal.
Sequence of Left-right determination factor 2 (Homo sapiens) (O00292 whole entry, looked up): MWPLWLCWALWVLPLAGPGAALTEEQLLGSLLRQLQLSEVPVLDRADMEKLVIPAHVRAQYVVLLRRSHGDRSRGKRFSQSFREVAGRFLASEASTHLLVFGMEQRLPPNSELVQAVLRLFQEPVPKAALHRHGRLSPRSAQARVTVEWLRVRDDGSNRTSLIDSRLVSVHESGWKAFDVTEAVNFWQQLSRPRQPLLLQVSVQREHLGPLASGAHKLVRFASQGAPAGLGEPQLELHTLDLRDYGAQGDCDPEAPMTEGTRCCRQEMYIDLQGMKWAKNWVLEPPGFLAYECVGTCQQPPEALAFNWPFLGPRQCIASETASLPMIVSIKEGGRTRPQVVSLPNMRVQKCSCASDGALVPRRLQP
The target in test [14] is Calmodulin-1 (Homo sapiens) (UniProt P0DP23). In words: small molecules binding calmodulin-1 with EGTA – biochemical, small-molecule microarray, Cy5-labelled CALM1, profiling panel (AID 1111).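 Also: labelled calmodulin applied in Tris saline Tween buffer holding calcium plus EGTA and DTT.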 To be noted: Cy5-CALM1 binding fluorescence, higher = more signal.
Test [15] shares this target. Description: small molecules binding Ca-loaded calmodulin-1 – biochemical, small-molecule microarray, Cy5-labelled CALM1, plus calcium, artefact control for SMM control-protein annotation, profiling panel (AID 1112).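 Also: score merges spot fluorescence with signal to noise from triplicate slides.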 To be noted: Cy5-CALM1 binding fluorescence, higher = more signal.
Test [16] in a line: probe aWnt5a binding to arrayed compounds – biochemical, biotinylated probe, 635/667 nm fluorescence, primary screen (AID 1113).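 Also: score merges 667 nm fluorescence intensity with signal-to-noise per printed feature.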 To be noted: small-molecule microarray, higher = more signal.
Test [17] is described as follows: probe aShh binding to arrayed compounds – biochemical, biotinylated probe, 635/667 nm fluorescence, primary screen (AID 1114).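 Also: probe is biotin-labelled aShh protein from a stem cell growth factor screen; measures binding of labelled protein to compounds printed on the slide; score merges feature fluorescence at 667 nm with signal-to-noise.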 The settings on record: small-molecule microarray, higher = more signal.
The nature of test [18]: probe aNog binding to arrayed compounds – biochemical, biotinylated probe, 635/667 nm fluorescence, primary screen (AID 1115).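 Also: probe is biotinylated aNog protein used at 0.15 µg/mL for 1 h at 4 C; z-score combines 667 nm fluorescence of each spot with its signal to noise.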 To be noted: small-molecule microarray, higher = more signal.
In test [19] the target is Torsin-1A-interacting protein 1 (Homo sapiens) (UniProt Q5JTV8). In words: compound microarray binding of lysate hLAP1 – cell lysate, small-molecule microarray, COS7 lysate, 635/667 nm fluorescence, primary screen (AID 1116). The settings on record: 635 nm fluorescence, higher = more signal.
Sequence of Torsin-1A-interacting protein 1 (Homo sapiens) (Q5JTV8 whole entry, looked up): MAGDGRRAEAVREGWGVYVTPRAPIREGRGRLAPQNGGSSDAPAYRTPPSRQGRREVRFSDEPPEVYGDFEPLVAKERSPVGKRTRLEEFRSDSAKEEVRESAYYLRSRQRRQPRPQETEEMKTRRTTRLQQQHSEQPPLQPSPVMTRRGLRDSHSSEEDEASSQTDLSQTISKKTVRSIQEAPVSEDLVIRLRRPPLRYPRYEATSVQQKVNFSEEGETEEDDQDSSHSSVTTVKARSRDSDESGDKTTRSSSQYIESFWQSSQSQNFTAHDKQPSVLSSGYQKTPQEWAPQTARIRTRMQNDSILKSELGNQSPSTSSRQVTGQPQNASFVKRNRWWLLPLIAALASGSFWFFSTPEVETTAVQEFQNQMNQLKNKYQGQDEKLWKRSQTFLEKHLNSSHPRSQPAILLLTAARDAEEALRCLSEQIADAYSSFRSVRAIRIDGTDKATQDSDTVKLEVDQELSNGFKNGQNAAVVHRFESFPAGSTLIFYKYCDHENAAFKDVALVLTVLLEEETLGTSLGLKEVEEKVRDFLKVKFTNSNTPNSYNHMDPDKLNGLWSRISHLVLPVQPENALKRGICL
In test [20] the target is Alpha-bungarotoxin (Bungarus multicinctus) (UniProt P60615). In words: compounds binding labelled alpha-BTX control protein – biochemical, small-molecule microarray, Alexa647 label, 635/667 nm fluorescence, artefact control for SMM control protein annotation, profiling panel (AID 1117). To be noted: alpha-BTX-A647 binding fluorescence, higher = more signal.
Sequence of Alpha-bungarotoxin (Bungarus multicinctus) (P60615 whole entry, looked up): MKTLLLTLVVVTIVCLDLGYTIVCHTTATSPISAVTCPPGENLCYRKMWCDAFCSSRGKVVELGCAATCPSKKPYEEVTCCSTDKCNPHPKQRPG

Calls of active or inactive are those of the source.

Sequence of Dickkopf-related protein 1 (Homo sapiens) (O94907 whole entry, looked up): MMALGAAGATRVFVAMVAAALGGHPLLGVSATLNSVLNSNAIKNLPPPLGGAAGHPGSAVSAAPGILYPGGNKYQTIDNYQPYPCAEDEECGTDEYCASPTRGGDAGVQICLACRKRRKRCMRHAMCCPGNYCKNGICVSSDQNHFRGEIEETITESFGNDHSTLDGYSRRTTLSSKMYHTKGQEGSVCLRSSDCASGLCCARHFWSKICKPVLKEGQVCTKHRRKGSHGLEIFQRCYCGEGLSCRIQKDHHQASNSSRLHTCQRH

With `[N-]=[N+]=Nc1ccccc1C[C@]1(C(N)=O)N=C(c2ccc(OCCCO)cc2)O[C@H]1c1ccccc1N=[N+]=[N-]`, the composite z-score in test [1] stood at 0.902; in [2], 0.504; in [3], 0.676; in [5], 0.856; in [6] it was 0.966; in test [7], 0.188. Moreover, the composite z-score in test [8] was -0.0523; in [9], -0.442; in test [10], 1.25; in test [11], 1.38; in [13], -0.0114; in [14], 1.55. Besides, the composite z-score was found to be 0.873 in test [15]; 0.0799 in test [16]; 0.162 in [17]; 1.03 in [18]; 0.776 in [19]; 0.702 in test [20]. The z-score in test [4] is -1.82 (inactive); in test [12], -2.55.
Regarding `COCCOC(=O)N1C(=O)[C@@]2(c3cc(C#Cc4ccc(OC)cc4)ccc31)[C@H](C(=O)Nc1nc3ccccc3s1)[C@H]1C(=O)O[C@H](c3ccccc3)[C@H](c3ccccc3)N1[C@@H]2c1ccc(OCCO)cc1`, the composite z-score was 0.557 in test [1]; -0.135 in test [2]; -0.571 in test [3]; 1.37 in test [5]; 1.28 in [6]; 0.654 in test [7]. Besides, the composite z-score in test [8] was determined as 1.38; in test [9], 0.901; in [10], 0.0865; in test [11] it was 1.17; in test [13], 0.785; in test [14], 0.762. Further, the composite z-score in test [15] was -0.621; in test [16], -0.0704; in test [17] it was -0.223; in [18] it was -0.268; in [19], 0.179; in [20] it was 1. In addition, the z-score in test [4] is -0.653 (inactive); in [12], -2.19.
Take `C=C[C@@H](OC)[C@H](OC(=O)Nc1ccc(SC)cc1)c1ccc(O)c(F)c1`: the composite z-score in test [1] was 1.2; in test [2] it was -0.0849; in test [3] it was 0.293; in [5], 0.588; in test [6], 0.288; in test [7], -0.198. Besides, the composite z-score was 0.213 in test [8]; 0.19 in [9]; 0.312 in test [10]; 1.33 in [11]; -0.374 in test [13]; -0.25 in [14]. For the same compound, the composite z-score is -0.479 in test [15]; -0.142 in test [16]; -0.0626 in [17]; 0.0553 in test [18]; 0.345 in [19]; 1.22 in test [20]. The values for the z-score in [4] and in test [12] were -1.17 (inactive) and 0.362, respectively.
On to `C=CCOC(=O)[C@H]1[C@@H]2C(=O)O[C@@H](c3ccccc3)[C@@H](c3ccccc3)N2[C@@H](c2ccc(OCCOC(=O)[C@@H]3C[C@@H]4C(=O)N5CCC[C@H]5C(=O)N4[C@@H]3c3ccc(O)cc3)cc2)[C@]12C(=O)Nc1ccc(I)cc12`, for which the composite z-score in test [1] is 0.637; in test [2], -0.102; in [3], 0.357; in [5] it was 0.53; in test [6], 0.195; in [7], 0.482. The composite z-score was 0.594 in [8]; 1.39 in test [9]; 0.372 in test [10]; -0.0566 in test [11]; 0.621 in test [13]; 0.793 in test [14]. Besides, the composite z-score was 0.29 in test [15]; -0.117 in test [16]; -0.155 in [17]; 0.633 in test [18]; 0.521 in test [19]; 0.881 in test [20]. Also, the z-score is 0.431 (inactive) in test [4] and -1.71 in [12].
Take `COC(=O)Cn1c(C(=O)N(C)C)cc2c1C[C@H]1CN(C(=O)c3ccccc3)[C@@](Cc3ccc(F)cc3)(C(=O)OC)[C@@H]21`: the composite z-score was 0.441 in test [1]; 0.903 in test [2]; 0.823 in test [3]; 1.33 in test [5]; -0.367 in test [6]; 0.404 in [7]. Further, the composite z-score in test [8] was 0.139; in test [9] it was -0.0283; in test [10], 0.65; in [11], 0.389; in [13] it was 0.484; in [14] it was 0.642. For the same compound, the composite z-score in [15] amounted to 0.496; in test [16] it was 0.328; in test [17] it was 0.235; in test [18], 0.715; in test [19] it was 0.768; in test [20], 0.368. The z-score in test [4] was -0.233 (inactive); in test [12], 0.387.
Consider `C=C[C@@H](COC(C)=O)N(C(=O)OC(C)(C)C)S(=O)(=O)c1ccc(Br)cc1`, for which the composite z-score was 0.732 in test [1]; 0.311 in test [2]; -0.152 in test [3]; 1.18 in test [5]; 1.23 in test [6]; 0.837 in test [7]. Besides, the composite z-score came out at 1.45 in test [8]; 2.14 in test [9]; 0.824 in test [10]; 0.789 in test [11]; 1.27 in [13]; 0.486 in test [14]. The composite z-score is 0.367 in [15]; 0.0973 in test [16]; -0.141 in test [17]; -0.0317 in test [18]; 1.06 in test [19]; 1.32 in [20]. Besides, the z-score in test [4] was 0.446 (inactive); in [12], 0.429.

For the origin of these results see PubChem BioAssay.
